Source: PubChem BioAssay (National Center for Advancing Translational Sciences (NCATS))
Vaccinia mCherry: vaccinia inhibition (mCherry reporter) | Vaccinia virus mCherry reporter infection, fluorescence | Potency, µM (titrated, usually from 36.5 µM), actives largely listed as inhibitors | 310,000 compounds, 0.63% hits | AID 720579; calls by dose curve; tested in A549 cells; further: nearly all actives have a fitted effect of over 35% in size
HCV inh: blocks hepatitis C virus; Huh7.5.1 HCVcc-Cre infection, luciferase reporter, 44 h; 340,000 compounds, 3.4% hits; Potency, µM (highest dose often 41.8 µM), usual class: inhibitors
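Reporter virus HCVcc-Cre (~0.5 moi) infects cells exposed to compound; seeding density 1,000 cells/well with 4 h settling beforehand. Luminescence, 15 sec read, taken 44 h post-infection following a 15 min RT substrate incubation.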
Vaccinia Venus: vaccinia inhibition (Venus reporter); Vaccinia virus Venus reporter expression, fluorescence; Potency, µM (highest dose often 36.5 µM), hits mostly inhibitors; 330,000 compounds, 0.46% hits; AID 720580; calls by dose curve; tested in A549 cells; further: nearly all actives have a fitted effect of over 30% in size
FBPA Giardia inh: Giardia lamblia aldolase inhibition. A8B2U2. purified Giardia FBPA. Potency, µM (highest dose often 59.6 µM), hits mostly inhibitors. 290,000 compounds, 0.71% hits. AID 2451; further: nearly all actives have a fitted effect of over 55% in size
Target sequence (A8B2U2 whole entry, looked up): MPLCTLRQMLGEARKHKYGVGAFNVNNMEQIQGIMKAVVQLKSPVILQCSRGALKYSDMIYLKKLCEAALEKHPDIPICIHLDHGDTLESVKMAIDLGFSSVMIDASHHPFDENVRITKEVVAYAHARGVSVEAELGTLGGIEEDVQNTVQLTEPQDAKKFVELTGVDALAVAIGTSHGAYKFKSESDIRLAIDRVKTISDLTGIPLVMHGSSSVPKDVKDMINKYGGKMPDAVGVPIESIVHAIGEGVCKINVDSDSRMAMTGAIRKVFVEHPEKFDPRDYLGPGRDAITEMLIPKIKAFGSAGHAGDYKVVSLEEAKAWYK
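40 nM FBPA preincubated 10 min at RT with compound (up to 57.5 uM final), then substrate plus GAPDH/TPI/NAD/arsenate coupling and diaphorase/resazurin added. Fluorescence read after 20 min at RT, 525/598 nm.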
FMDV inh: foot and mouth disease virus antiviral activity. FMDV antiviral cell-based qHTS. Potency, µM (titrated, usually from 57.9 µM), most hits filed as inhibitors. AID 1159524. 410,000 compounds, 1.2% hits; calls by dose curve; tested in HEK293T cells; further: read-out not given here; nearly all actives have a fitted effect of over 45% in size
HCMV inh: inhibitors of human cytomegalovirus; HFF cells, HCMV-luciferase reporter, 72 h; active compounds read low; 410,000 compounds, 4.5% hits; activity change, negative = inhibition, % at 57.5 µM; in the data active means activity change below about -60%; inconclusive means no clear call, values can overlap the other calls; inactive means above about -39%
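Two-dose cell screen: HFF monolayers treated with compounds and infected with luciferase-expressing HCMV at 1 PFU/cell, 72 h at 37C, then lysed for luciferase measurement.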
Each line names hits and unclear results; the compound was inactive in the other large screens; ! = not confirmed by another sample. Rows were chosen to be rich in hits. Some 7.5% of all compounds tested hit in one or more screens of this group. Unless noted, the call rests on the fitted dose curve; in most records, active means well fitted curve in the direction sought with a large enough effect; inconclusive means small, poorly fitted or top-dose-only effect, or another doubt; inactive means no such curve, though single readings can be large; an effect the other way counts as inactive or inconclusive.

CN1CCN(CC(O)COc2ccc(C34CC5CC(CC(C5)C3)C4)cc2)CC1 (stereo not given)	HCV inh 10µM, HCMV inh inconclusive
O=C(CN1C(=O)COc2ccccc21)NCCN1CCCC1	none (no result: Vaccinia mCherry, Vaccinia Venus)
Cc1noc(/C=C/c2ccco2)c1S(=O)(=O)N1CCC(C(=O)Nc2ccc(F)c(Cl)c2)CC1	FMDV inh inconclusive, HCMV inh -84 (no result: HCV inh, FBPA Giardia inh)
O=C(NC1CCCCC1)c1cccc2c1C(=O)c1ccc(N3CCC(Cc4ccccc4)CC3)cc1S2(=O)=O	none (no result: FBPA Giardia inh)
COc1cc(NC(=O)C2CC(=O)N(Cc3ccco3)C2)c(OC)cc1Cl (stereo not given)	none (no result: Vaccinia mCherry, Vaccinia Venus, FBPA Giardia inh)
Cc1ccc(/C=N/NC(=O)C(=O)N/N=C/c2ccc(C)o2)o1	none
CC1CN(S(=O)(=O)c2cccc(C(=O)OCc3cc(=O)oc4cc(O)ccc34)c2)CC(C)O1 (stereo not given)	HCV inh 10µM!, FMDV inh 22µM (no result: Vaccinia mCherry, Vaccinia Venus)
CN(C)S(=O)(=O)N1CCN(CC(O)COc2ccc3cc(Br)ccc3c2)CC1 (stereo not given)	HCV inh 32µM (no result: Vaccinia mCherry)
COc1cc(OC)cc(C(=O)NCC2CCCN(C(=O)c3csc(C)n3)C2)c1 (stereo not given)	none (no result: Vaccinia mCherry, Vaccinia Venus)
O=C(CSc1nc2ccccc2[nH]1)Nc1ccc(F)c(F)c1	none (no result: FMDV inh)
O=C(Nc1ccc(Cl)c(S(=O)(=O)N2CCOCC2)c1)c1ccc(Cl)nc1	HCV inh 11µM, FMDV inh 18µM, HCMV inh inconclusive (no result: FBPA Giardia inh)
Cc1ccc(NC(=O)c2ccc(OCC3CCCO3)cc2)cc1 (stereo not given)	none
O=C(N/N=C\c1ccc([N+](=O)[O-])s1)C1COc2ccccc2O1 (stereo not given)	HCV inh 10µM (no result: Vaccinia mCherry, Vaccinia Venus)
CN1CCN(CCCCOc2ccccc2C=O)CC1	HCV inh 10µM, FBPA Giardia inh inconclusive
CN1CCN(C(=O)CCN2C(=O)/C(=C/c3cccc(Br)c3)SC2=S)CC1	Vaccinia mCherry inconclusive, HCV inh inconclusive
N=c1c(S(=O)(=O)c2ccccc2)cc2c(=O)n3ccccc3nc2n1C1CCCC1	HCV inh inconclusive
COc1cccc(NC(=O)c2ncc(Cl)c(Cl)c2Cl)c1	none
Cc1ccc(-n2ncc3c(N4CCN(Cc5ccccc5)CC4)ncnc32)cc1Cl	FMDV inh 13µM (no result: HCV inh, FBPA Giardia inh)
Cc1ccccc1NC(=O)COC(=O)/C=C/c1cn(-c2ccccc2)nc1-c1cccnc1	none
C=CCOc1c(Br)cc(CNc2ccc(NC(=O)CCC)cc2)cc1OCC	HCV inh inconclusive, Vaccinia Venus inconclusive, FMDV inh inconclusive (no result: Vaccinia mCherry)
O=C(CCC1CCCCC1)NCc1ccccn1	none
CCC1CN(C(=O)N2CCC(C(=O)NCc3ccccc3OC)CC2)c2ccccc2O1 (stereo not given)	HCV inh 16µM (no result: Vaccinia mCherry, Vaccinia Venus, FBPA Giardia inh)
CC(C)N(C(=O)[C@H]1C[C@H](CC(=O)NCCc2ccccn2)C(=O)N2CCc3c([nH]c4cc(-c5ccco5)ccc34)[C@]12C)C(C)C	HCV inh inconclusive, Vaccinia Venus inconclusive, FMDV inh inconclusive (no result: FBPA Giardia inh)
Cc1ccc(Cl)cc1-n1ncc2c(N3CCCCCC3)ncnc21	Vaccinia mCherry inconclusive, FMDV inh 20µM (no result: HCV inh, FBPA Giardia inh)
Cc1ccc2nc3n(c(=O)c2c1)-c1cc2ccccc2cc1C(=O)NC3Cc1ccc(O)cc1 (stereo not given)	Vaccinia mCherry inconclusive, Vaccinia Venus inconclusive, FMDV inh inconclusive, HCMV inh -92 (no result: HCV inh, FBPA Giardia inh)
O=C(NCc1ccccc1C(F)(F)F)c1cccc2c1C(=O)c1ccc(N3CCOCC3)cc1S2(=O)=O	Vaccinia Venus inconclusive (no result: FBPA Giardia inh)
CCOC(=O)Cn1c(S(=O)(=O)Cc2ccc(Cl)cc2)nc(-c2ccccc2)c1-c1ccccc1	HCV inh 35µM, HCMV inh inconclusive (no result: Vaccinia mCherry, Vaccinia Venus)
COc1ccc(CCNc2nc(-c3ccco3)cc(C(F)(F)F)n2)cc1OC	FMDV inh inconclusive (no result: Vaccinia mCherry, Vaccinia Venus)
O=C1/C(=C/c2ccc3c(c2)OCO3)SC(=S)N1CCC(=O)N(CCO)c1ccccc1	HCMV inh -68 (no result: HCV inh, FBPA Giardia inh)
CC[n+]1c(C)n(C)c2cc(S(=O)(=O)N(C)C)ccc21	none
CCc1nc2sc3c(N4CCC(C)CC4)ncnc3c2c2c1CCCC2	none (no result: HCV inh, FBPA Giardia inh)
Cc1cccc(Nc2ncc(NC(=O)c3cccc(F)c3)c(Nc3cccc(C)c3)n2)c1	Vaccinia mCherry inconclusive, Vaccinia Venus inconclusive (no result: HCV inh, FBPA Giardia inh)
O=C(CCCCn1cnc2c(=S)nc[nH]c21)Nc1ccc(C(=O)O)cc1	none (no result: FBPA Giardia inh)
O=C(c1cccc(Cl)c1)N(Cc1ccco1)Cc1ccccc1Cl	none (no result: HCV inh, FBPA Giardia inh)
NC(=O)c1cc([N+](=O)[O-])ccc1NCc1ccc(F)cc1	HCV inh 2.5µM, HCMV inh -81 (no result: FBPA Giardia inh)
O=C1OC(N2C(=O)CC[C@H]2C(=O)Nc2ccc3c(c2)OCO3)c2ccccc21 (stereo not given in full)	HCV inh 0.89µM
COc1ccc(OCC(O)CN2CCCCCC2)cc1 (stereo not given)	none
CC1=C(CC(=O)c2ccccc2)C(=O)c2ccccc2C1=O	Vaccinia mCherry inconclusive, HCV inh inconclusive, FMDV inh inconclusive, HCMV inh -99
Cc1ccccc1C(=O)Nc1cccc(-c2cn3ccccc3n2)c1	HCV inh 14µM, FMDV inh inconclusive
COc1cc2c(cc1NC(=O)COC(=O)CNC(=O)c1ccccc1)oc1ccccc12	HCV inh 10µM, HCMV inh inconclusive
CCC1(OC(=O)CN)C(=O)OCc2c1cc1n(c2=O)Cc2cc3ccccc3nc2-1 (stereo not given)	Vaccinia mCherry 7.1µM, HCV inh inconclusive, Vaccinia Venus inconclusive (no result: HCMV inh)
CCCN(CC(=O)Nc1ccccc1C)C(=O)c1ccc(N2CCCC2)c([N+](=O)[O-])c1	none (no result: FBPA Giardia inh)
O=C1NC(c2ccccc2)Nc2c1sc(=S)n2-c1ccccc1 (stereo not given)	FMDV inh inconclusive, HCMV inh -104
CN[C@@H](CO)C(=O)NC[C@H]1O[C@@H](n2cnc3c(N)ncnc32)[C@H](O)[C@@H]1O	none (no result: HCV inh, FBPA Giardia inh)
COc1ccc(-c2cn3c(n2)sc2cc(C(=O)NCC(C)c4ccccc4)ccc23)cc1 (stereo not given)	none (no result: HCV inh, FBPA Giardia inh, HCMV inh)
COc1ccc(C(=O)Nc2ccc(S(=O)(=O)N3CCOCC3)cc2)cc1	none (no result: FBPA Giardia inh)
Cc1ccc(S(=O)(=O)N(C)C)cc1NC(=S)NC(C)CCCC(C)C (stereo not given)	HCV inh inconclusive, FMDV inh inconclusive, HCMV inh -73
COc1ccc(NC(=O)/C(C#N)=C/c2cc(C)n(-c3ccc(N4CCOCC4)c([N+](=O)[O-])c3)c2C)cc1	HCV inh inconclusive, FMDV inh 4µM, HCMV inh inconclusive
